Measured values as given in PubChem BioAssay.
Unmarked numbers belong to inactive results. How the calls were made is not given here.

What follows are compounds tested against Pantothenate synthetase (Mycobacterium tuberculosis (strain ATCC 25618 / H37Rv)) (UniProt P9WIL5) (assay: Recombinant Mtb pantothenate synthetase (PanC) inhibitors, coupled enzyme, confirmatory (AID 375;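 further: 0% = full reaction with vehicle and 100% = no enzyme background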)). Conditions: coupled enzyme assay; at 10 µM, hits give high values.
Pantothenate synthetase (Mycobacterium tuberculosis (strain ATCC 25618 / H37Rv)), sequence (P9WIL5 whole entry, looked up): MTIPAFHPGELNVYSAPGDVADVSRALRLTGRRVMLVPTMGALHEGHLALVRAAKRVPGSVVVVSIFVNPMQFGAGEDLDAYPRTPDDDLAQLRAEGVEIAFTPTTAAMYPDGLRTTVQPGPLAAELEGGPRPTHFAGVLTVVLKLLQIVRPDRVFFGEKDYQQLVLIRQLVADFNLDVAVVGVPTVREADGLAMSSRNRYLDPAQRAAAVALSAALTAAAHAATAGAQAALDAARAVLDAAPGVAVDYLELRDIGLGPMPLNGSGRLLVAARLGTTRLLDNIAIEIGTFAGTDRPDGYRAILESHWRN

Structure (SMILES)	inhibition [%]
Cc1noc(C)c1CSc1nnc(-c2ccncc2)n1-c1cccc(Cl)c1C	0
COc1ccc(NS(=O)(=O)c2coc(C(N)=O)c2)cc1Cl	0
CC1Oc2ccccc2N(Cc2ccccc2Cl)C1=O (stereo not drawn)	9
COc1c(C(=O)Nc2c(C)n(C)n(-c3ccccc3)c2=O)ccc2ccccc12	0
O=C1N=C(N2CCOCC2)CS1	0
Cn1cccc1-c1nc2ccc(NC(=O)c3ccco3)cc2[nH]1	6
CCN(CC)c1ccc(NC(=O)c2cncc(Br)c2)cc1	0
CC(C)=CCCC(C)CN(C)CCc1ccccn1 (stereo not drawn)	0
CCCOC(=O)c1[nH]c2c(c1C)C(=O)CC(c1cc(OC)c(OC)c(OC)c1)C2 (stereo not drawn)	0
CCCCn1c(NC(=O)CC)c(C#N)c2nc3ccccc3nc21	4
COc1ccc(NC(=O)CCNC(=O)Cn2ccc3ccccc3c2=O)c(OC)c1	0
CCn1c(SCC(=O)Nc2nnc(C)s2)nnc1-c1ccncc1	1
CCOc1cc(C2C(C#N)=C(N)OC(C)=C2C(C)=O)cc(Br)c1O (stereo not drawn)	1
N#Cc1c(N2CCOCC2)nc(N2CCCCC2)c2c1CCN(C1CCCCC1)C2	0
CCOc1cc(C2C(C(=O)OC(C)C)=C(C)N=C3SCCC(=O)N32)ccc1OC(C)=O (stereo not drawn)	0
CCOC(=O)Cc1csc(NC(=O)CSc2nnc(C)n2C)n1	0
Cc1ccc(-n2cnnn2)c2cccnc12	5
Cc1cnn(C(=S)NCc2ccco2)c1	0
